Measured values from paper PMC4336329 (PLoS ONE, 2015).
About 14,000 (4.5%) of roughly 310,000 compounds showed an effect of 50% or more. Effects have a minus sign here. The sample as a whole holds a higher share of strong results than the screen did.

What follows are molecules tested against human ether-à-go-go-related gene (hERG) potassium channel (human, UniProt Q12809) (assay: primary screen, population patch clamp on CHO cells stably expressing hERG; higher = less effect of the substance).
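Note: peak tail current of the secondary pulse compared with the same well before compound.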

Chain of human ether-à-go-go-related gene (hERG) potassium channel (Q12809 whole entry, looked up): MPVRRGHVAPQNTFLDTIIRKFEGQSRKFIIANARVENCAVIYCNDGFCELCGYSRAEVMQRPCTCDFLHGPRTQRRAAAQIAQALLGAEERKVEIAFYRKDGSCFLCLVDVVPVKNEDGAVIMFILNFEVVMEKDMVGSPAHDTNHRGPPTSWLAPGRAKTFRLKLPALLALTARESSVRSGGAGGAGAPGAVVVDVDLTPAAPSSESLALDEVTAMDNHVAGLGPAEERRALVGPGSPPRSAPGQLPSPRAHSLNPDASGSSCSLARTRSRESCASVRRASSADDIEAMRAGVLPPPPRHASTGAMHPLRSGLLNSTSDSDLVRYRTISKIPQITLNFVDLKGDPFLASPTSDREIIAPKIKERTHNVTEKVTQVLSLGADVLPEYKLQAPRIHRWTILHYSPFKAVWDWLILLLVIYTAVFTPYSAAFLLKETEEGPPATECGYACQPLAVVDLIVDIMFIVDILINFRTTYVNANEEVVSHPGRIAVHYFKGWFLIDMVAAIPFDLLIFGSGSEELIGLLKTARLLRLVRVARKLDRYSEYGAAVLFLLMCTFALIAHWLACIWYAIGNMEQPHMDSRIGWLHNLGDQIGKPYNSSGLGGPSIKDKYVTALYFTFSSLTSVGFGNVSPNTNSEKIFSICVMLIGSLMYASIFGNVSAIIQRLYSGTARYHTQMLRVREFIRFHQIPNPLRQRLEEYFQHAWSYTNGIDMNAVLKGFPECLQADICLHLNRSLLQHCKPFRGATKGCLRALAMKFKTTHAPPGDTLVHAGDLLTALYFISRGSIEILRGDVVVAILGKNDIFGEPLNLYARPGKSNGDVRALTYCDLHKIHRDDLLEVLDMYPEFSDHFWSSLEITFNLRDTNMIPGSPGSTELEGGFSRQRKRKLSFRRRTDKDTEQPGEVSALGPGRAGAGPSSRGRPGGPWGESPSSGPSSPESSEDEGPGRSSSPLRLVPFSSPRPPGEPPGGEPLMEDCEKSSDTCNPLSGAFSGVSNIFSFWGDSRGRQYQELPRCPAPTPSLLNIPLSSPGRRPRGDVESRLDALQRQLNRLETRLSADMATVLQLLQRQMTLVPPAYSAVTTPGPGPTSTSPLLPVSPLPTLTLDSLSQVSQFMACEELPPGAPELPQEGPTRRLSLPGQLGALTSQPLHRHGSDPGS

Structure (SMILES) | hERG current change (%, negative = inhibition) at 10uM [%]
O=C(CN1CCOCC1)Nc1ccc(OCc2ccccc2)cc1 | -21.3
Cl.c1ccc2c(c1)oc1c(NCCCn3ccnc3)ncnc12 | -58.7
CC1CCN(S(=O)(=O)c2ccc(Oc3ccc([N+](=O)[O-])cc3)cc2)CC1 | -21.7
CCC1=C2CC[C@H]3C(=O)N(CC)C(=O)[C@H]3[C@H]2[C@@]2(Cc3ccccc3)C(=NCCOC)OC(=O)N2C1=O | 10
O=C(/C=C/c1cccc([N+](=O)[O-])c1)N1CCN(C(=O)c2ccco2)CC1 | -64.8
O=C(CCC(=O)N1CCOc2ccccc21)NC1CCCCCC1 | -20.8
CCCNc1c(NS(=O)(=O)c2ccc(Br)cc2)c(=O)oc2ccccc12 | -34.7
CCCn1c(-c2cccc([N+](=O)[O-])c2)nc2c1c(=O)[nH]c(=O)n2Cc1ccccc1 | -66.4
Cc1cnc(NC2=NCCC2)s1 | 5.05
Cc1cccn2c(=O)c3cc(S(=O)(=O)c4ccc(Br)cc4)c(=N)n(C4CCCC4)c3nc12 | 9.92
CC1CN(C(=O)CCC(=O)NCc2ccccc2)c2ccccc2O1 (stereo not drawn) | 0.256
O=C(CN1C(=O)COc2ccc(S(=O)(=O)N3CCCC3)cc21)N1CCCC1 | 9.85
CC1=NN(/C(=N\c2nnc(C)s2)Nc2ccccc2)[C@H](c2ccc(C)cc2)S1 | -13.5
CCn1nnnc1SCC(=O)c1ccc(NC(C)=O)cc1 | 0.37
O=C(COc1ccc(C(=O)c2ccc(F)cc2)cc1)NCc1ccc(F)cc1 | 4.49
CCOc1ccc(C(=O)Nc2ccc(N3CCN(C(C)=O)CC3)cc2)cc1[N+](=O)[O-] | -45.5
COc1ccc2cc1Oc1ccc(cc1)C[C@H]1c3cc(c(OC)cc3CCN1C)Oc1c(OC)c(OC)cc3c1[C@@H](C2)N(C)CC3 | -57.4
Cc1cc(C)c2c(CN3CCN(Cc4ccc5c(c4)OCO5)CC3)cc(=O)oc2c1 | -75.4
O=c1[nH]c(SCc2ccc(Cl)cc2)nc2ccccc12 | 3.49
O=C(Nc1ccccc1C(=O)NCCCN1CCOCC1)c1ccccc1 | 6.8
Cc1cc(NC(=O)CCC(=O)N(CC(=O)NCC2CCCO2)c2ccc(C)c(C)c2)no1 (stereo not drawn) | 8.68
CCCc1ccc2oc(C(=O)N3CCN(C4CCS(=O)(=O)C4)CC3)c(C)c2c1 (stereo not drawn) | -51.3
CCOc1ccccc1N(C(=O)c1snc(C(N)=O)c1N)C(C(=O)NC1CCCC1)c1ccco1 (stereo not drawn) | -55
Cc1c(OCC(=O)NCCCn2ccnc2)ccc2c3c(c(=O)oc12)CCCC3 | -48.2

Structure (SMILES) | hERG current change (%, negative = inhibition) at 10uM [%]
COc1ccc(CNC(=O)C(c2ccco2)N(Cc2ccccc2)C(=O)Cc2cccs2)cc1 (stereo not drawn) | 18
CCN1CCN(C(=O)COc2ccc3c(c2)C(=O)CC2(CCN(C(C)=O)CC2)O3)CC1 | 20.5
Cc1oc2nc(SCCCC(=O)NCCCO)nc(N)c2c1C | 9.44
O=C(NCc1nc(-c2ccc(C(F)(F)F)cc2)no1)c1cccs1 | 5.51
CC(C)c1ccc(NC(=O)COC(=O)c2cc(=O)[nH]c3ccccc23)cc1 | -8.12
O=[N+]([O-])c1ccc(/C=N/NC2=NS(=O)(=O)c3ccccc32)cc1 | -7.49
CCOc1ccc2oc(C(=O)NCC(C)(C)CN(C)C)c(C)c2c1.Cl | -54.5
O=C(Cc1n[nH]c(=O)c2ccccc12)Nc1cccc(S(=O)(=O)N2CCCCCC2)c1 | -57.8
CC(=O)c1ccc(N2CCN(C(=O)c3ccco3)C(C)C2)c(F)c1 (stereo not drawn) | -49.9
CCNC(=O)c1sc2cc(C)ccc2c1Cl | -3.25
COc1ccc(CCN=C(N)C(C)c2ccccc2)cc1OC.Cl (stereo not drawn) | 11.4
CC[C@@H]1CC=C[C@H]2[C@H]1C(=O)N(Cc1ccccc1)[C@H]2c1ccc(OC)c(Cl)c1 | 10.6
COc1ccc(CC(=O)Nc2ccc(N3CCOCC3)cc2)cc1S(=O)(=O)N1CCOCC1 | 0.936
O=C(COn1nnc2ccc(S(=O)(=O)N3CCOCC3)cc21)NCCc1ccccc1 | -8.87
O=c1c2ccccc2oc2nc(-c3ccco3)n(Cc3ccccc3)c(=O)c12 | -9.22
COc1ccccc1CNC(=O)CN(C)CC(=O)Nc1cccc(F)c1 | 4.16
Cc1ccc(N=Nc2c(O)[nH]c(=O)[nH]c2=O)c([N+](=O)[O-])c1 | -5.68
COc1ccccc1C(=O)Nc1cccc(NC(=O)c2ccccc2OC)n1 | 8.14
O=C(c1ccc2c(=O)n(C3CCCC3)c(=S)[nH]c2c1)N1CCN(C2CCCCC2)CC1 | 6.5
COc1cc2c(cc1OC)C1(CCCC1)CNC2C.Cl (stereo not drawn) | -3.04
CCCCOC(=O)c1ccc(NC(=O)CSCc2n[nH]c(=O)[nH]2)cc1 | 1.91
CCCN(CCC)S(=O)(=O)c1ccc2c(c1)CCCN2C(C)=O | -47.2
COc1ccccc1OCC(O)Cn1c(=N)n(CCN2CCCCC2)c2ccccc21.Cl (stereo not drawn) | -65.4
COc1ccc(CN2CCCC(C(=O)c3ccc(Cl)cc3)C2)cc1Cn1cccn1 (stereo not drawn) | -83.9

Structure (SMILES) | hERG current change (%, negative = inhibition) at 10uM [%]
O=C(O)c1cccc(N2C(=O)c3cccc(Oc4ccc(Cl)cc4)c3C2=O)c1 | 16.2
Cc1cc(C)c2c(n1)nn1c(C)c(CCC(=O)NCc3ccco3)c(C)nc21 | -12.1
Cn1ncc(C(=O)Nc2ccc(OC(F)(F)F)cc2)c1-n1cccc1 | -81.3
CC(C)Cn1nc(C(=O)NCc2ccccc2CN2CCCC2)c2ccccc2c1=O | -38.3
CCCC1=Nc2cc(C(=O)NCCCN3CCOCC3)ccc2Sc2ccccc21 | -9.32
COc1ccc(NC(=O)CN2CCN(CC#N)CC2)cc1 | -75.6
Cc1ccc(/C=C/C(=O)Nc2cc(S(=O)(=O)N3CCOCC3)ccc2N2CCOCC2)cc1 | -43.2
Cc1cc(=O)oc2c3c(cc(OCC(=O)NCCCn4ccnc4)c12)OC(C)(C)CC3 | -32.1
CCn1c(=S)ccc2ccc(OC)cc21 | -0.453
CCn1c(SCC(=O)N2CCN(c3ccccc3)CC2)nc2c(c1=O)SC(C)C2 (stereo not drawn) | -48.2
[Cl-].c1ccc(CC[C@@H]2CC[C@@H](CCc3ccccc3)N2)cc1 | -66
COC(=O)c1cc2occc2n1Cc1ccc(Cl)cc1 | 9.68
CS(=O)(=O)O.Cc1cccc2c1Sc1ccc(Cl)cc1CC2N1CCNCC1.O (stereo not drawn) | 5.75
O=C(OCC(=O)N1CCOCC1)c1ccccc1Cc1ccccc1 | -35.2
CC1CC(OCC(O)CN2CCN(Cc3ccccc3)CC2)CC(C)(C)C1.Cl (stereo not drawn) | -43.5
COc1ccccc1N(C(=O)c1csnn1)C(C(=O)NC1CCCC1)c1ccccc1 (stereo not drawn) | -1.69
CC(=O)c1ccc(NC(=O)CN2CCC(C(=O)c3ccc(F)cc3)CC2)cc1 | -22.9
COCCNc1nnc(SCC(=O)Nc2cc(-c3ccccc3)nn2-c2ccccc2)s1 | -50.9
O=c1cc(-c2ccccc2)[nH]c2ccccc12 | -11.4
O=C1c2cccc3c([N+](=O)[O-])ccc(c23)C(=O)N1c1ccc(Cl)cn1 | 0.201
Cc1ccc2c(c1)nnn2C1CCN(CC(=O)NNC(=O)c2ccco2)CC1 | 37.1
Cc1cc(C)n2nc(SCC(=O)NC3CCCCC3)nc2n1 | 1.68
O=C(Nc1cc(C(F)(F)F)ccc1N1CCOCC1)c1ccccc1F | -4.2
Cn1c(=O)[nH]c(=O)c2c1nc(CN1CCOCC1)n2Cc1ccccc1 | -15.7

Structure (SMILES) | hERG current change (%, negative = inhibition) at 10uM [%]
CS(=O)(=O)c1ccc(-c2nnc(NC(=O)c3cccc(N4C(=O)CCC4=O)c3)o2)cc1 | 6.65
CCC(C)N(CCNC(=O)CC1Oc2ccccc2NC1=O)C1CCCCC1 (stereo not drawn) | -57.7
O=C(NCCc1ccccc1)c1ccco1 | 0.15
COc1ccc(N2CC(C(=O)Nc3c4c(nn3-c3ccc(OC)cc3)CS(=O)(=O)C4)CC2=O)cc1 (stereo not drawn) | 21.4
CC(C)[C@@H]1CC[C@@H](C)C[C@H]1OC(=O)C[n+]1cc(-c2ccc(Cl)cc2)n2c1CCCCC2.[Cl-] | -60.1
Cc1nc(-c2ccncc2)nc(NCCNc2ncccc2C(F)(F)F)c1Cl | 6.57
O=C(c1ccco1)c1coc2c1cc(O)c1ccccc12 | 13.4
Cc1ccc(S(=O)(=O)N(Cc2ccc(Cl)cc2)c2ccccc2C(=O)O)cc1 | 12.3
CCOC(=O)C1(Cc2ccc(Cl)cc2)CCN(C(C)CCn2cccn2)CC1 (stereo not drawn) | -87.2
Cc1cc(C)nc(NC2=NCC(=O)N2c2ccccc2Br)n1 | 8.96
O=C(CCCc1ccccc1)NCCS(=O)(=O)N1CCN(c2ccc(F)cc2)CC1 | -39.3
COc1ccc(C(=S)N2CCOCC2)cc1OC(=O)c1ccc([N+](=O)[O-])cc1 | -63
CC1Cc2cc(S(=O)(=O)NCCc3ccccc3)ccc2N1C(=O)C1CC1 (stereo not drawn) | 13.7
O=C(NCc1ccccc1)c1ccc(N2CCC3(CC2)CC(c2ccc(Cl)cc2)=NO3)c([N+](=O)[O-])c1 | 11.6
COc1ccc(C2(C)NC(=O)N(CC(=O)Nc3ccc(C)cc3Br)C2=O)cc1OC (stereo not drawn) | 1.02
O=C(N/C(=C/c1ccc(F)cc1)C(=O)N1CCCCC1)c1ccco1 | -18.7
CC1CCCC(NC(=O)CCNC(=O)c2ccc(Br)cc2)C1C (stereo not drawn) | -0.231
CC(C)CNC(=O)COC(=O)CCC(=O)c1ccc(F)cc1 | 6.45
N#C/C(=C/c1cccc(O)c1)C(=O)NCc1ccc(Cl)cc1 | 31
Cc1ccc(NC(=O)CCNC(=O)c2ccccc2Cl)cc1S(=O)(=O)N1CCOCC1 | -8.82
Cc1ccc(NC(=O)CSc2nnc(-c3ccncc3)s2)cc1 | 5.52
CC1(c2ccc(OC(F)F)cc2)NC(=O)N(CC(=O)N2c3ccccc3NC(=O)C2(C)C)C1=O (stereo not drawn) | -6.78
CC(=O)NC1CCN(CC(=O)Nc2cccc([N+](=O)[O-])c2)CC1 | 18.7
Cc1ccccc1NC(=O)NNC(=O)OC(C)(C)C | -6.37
